# Screening data deposited in PubChem by National Center for Advancing Translational Sciences (NCATS).
# GRP78 ERSR act = qHTS for Inducers of the Endoplasmic Reticulum Stress Response (ERSR) in Human Glioma: qHTS; U87-MG GRP78 promoter luciferase reporter, 16 h; Potency, µM, for the others: top-dose activation, actives largely listed as activators; 0.02% of 420,000 active; AID 602332, 2012; also: potency is read from the fitted curve at half-maximal effect; series mostly up to about 76 µM; % of control where 0% means no effect; nearly all actives have a fitted effect of over 35% in size
#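 ERSR induction read as luciferase luminescence (Bright-Glo, 10 min at room temperature) in stably transfected human U87-MG glioma cells exposed to compounds for 16 h, using GRP78 as sensor.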
# ClpP mod = qHTS Assay for Activators of ClpP. purified B. subtilis ClpP, FRET peptide cleavage, 20 min. Potency, µM (top dose mostly 57.5 µM), for inactives: at the highest dose activity change, negative = active. 1.9% of 340,000 active. AID 651965, 2013; active = well fitted falling curve with a large enough effect; inconclusive = small, poorly fitted or top-dose-only effect; inactive = no such curve, though single readings can be large or run the other way; also: potency is read from the fitted curve at half-maximal effect; the source files actives as falling curves though it sought activators and does not explain the sign; nearly all actives have a fitted effect of over 65% in size
# Target sequence (P80244 whole entry, looked up): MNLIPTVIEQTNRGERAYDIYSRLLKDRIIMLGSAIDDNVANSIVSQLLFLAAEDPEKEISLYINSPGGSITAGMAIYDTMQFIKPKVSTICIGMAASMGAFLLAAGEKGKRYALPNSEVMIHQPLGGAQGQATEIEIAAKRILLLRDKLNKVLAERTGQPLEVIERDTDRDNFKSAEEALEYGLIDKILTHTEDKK
#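 Buffer: 100 mM Tris/HCl pH8, 100 mM KCl, 0.05% low protease BSA, 2.5% glycerol, 0.01% Tween-20. ClpP 10 microg/mL final; 20 min RT; delta FRET normalized to ADEP and DMSO controls.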
# Apoferritin bind = qHTS Assay for Identification of Novel General Anesthetics. Ferritin light chain (Equus caballus), P02791. apoferritin/1-aminoanthracene competitive binding, fluorescence. 0.074% of 350,000 active. Potency, µM (highest dose often 77.5 µM), inactives show at the highest dose activity change, negative = displacement, usual class: inhibitors; also: potency is read from the fitted curve at half-maximal effect; % is scaled to controls: 0 for no effect and ±100 for the full control effect; nearly all actives have a fitted effect of over 20% in size
# Target sequence (P02791 2-175 limits assumed): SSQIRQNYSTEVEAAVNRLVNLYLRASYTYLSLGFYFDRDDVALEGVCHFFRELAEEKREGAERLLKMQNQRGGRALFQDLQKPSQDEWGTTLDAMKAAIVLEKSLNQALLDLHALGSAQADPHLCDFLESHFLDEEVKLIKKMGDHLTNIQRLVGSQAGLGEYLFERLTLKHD
#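 Horse-spleen apoferritin (10 uM) was mixed with 50% saturated 1-aminoanthracene in PBS, exposed to compounds for 10 min at room temperature, and read for fluorescence (ex 380 nm, em 535 nm). Competitive displacement was fitted with a four-parameter Hill equation.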
# N370S GC = qHTS Assay for Inhibitors and Activators of N370S glucocerebrosidase as a Potential Chaperone Treatment of Gaucher Disease; N370S GC spleen homogenate, 4MU-glucoside fluorescence; Potency, µM (doses to about 59.4 µM), for the others: at the highest dose activity change, negative = inhibition, hits mostly inhibitors; 0.092% of 330,000 active;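 also: potency is read from the fitted curve at half-maximal effect; 0% = full enzyme activity and -100% = no enzyme basal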
# a7 integrin act = qHTS for Activators of Integrin-Mediated Alleviation for Muscular Dystrophy | 0.064% of 350,000 active | Potency, µM (series often up to 38.3 µM), inactives show top-dose activation, hits mostly activators | alpha7betagal myoblasts, beta-gal FDG fluorescence, 48 h | AID 624291, 2012;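 also: potency is read from the fitted curve at half-maximal effect; 100% = response of the positive control SU9516; nearly all actives have a fitted effect of over 60% in size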
#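 Alpha7betagal+/- myoblasts (passage 13) were plated 16-24 hr, then exposed to compounds (1:260 dilution of DMSO stock) for 48 hours at 37C. After MPER lysis, β-galactosidase reporter activity was read as FDG fluorescence (ex 480/em 540) after 30 minutes.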
# CBFb RUNX1 block = qHTS Assay for Compounds Blocking the Interaction Between CBF-beta and RUNX1 for the Treatment of Acute Myeloid Leukemia | Potency, µM (top dose mostly 59.8 µM), for inactives: top-dose activity, negative = inhibition, hits mostly inhibitors | Runt-related transcription factor 1 (Homo sapiens) + Core-binding factor subunit beta … | AlphaScreen CBFb-His/RUNX1-biotin binding, biochemical | 230,000 tested, under 10 active; also: % of control where 0% means no effect
#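 Room-temperature protein-protein interaction test with 30 nM each of His-tagged CBF-beta and biotinylated RUNX1, 15 min with compound, then 90 min with nickel plus streptavidin beads. Signal read in AlphaScreen mode.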
# Starred values were filed as active, the others as inactive; ? = inconclusive; nt = no result given; ! = not active in a repeat; [ ] = remark or other dose. The entries come from a sample that favours hits as a whole. Unless noted, calls follow the shape of the dose curve; as a rule, active = well fitted curve in the direction sought with a large enough effect; inconclusive = small, poorly fitted or top-dose-only effect, or another doubt; inactive = no such curve, though single readings can be large; an effect the other way counts as inactive or inconclusive.
SMILES,GRP78 ERSR act,ClpP mod,Apoferritin bind,N370S GC,a7 integrin act,CBFb RUNX1 block
Cc1ccc(S(=O)(=O)N2CCN(c3nc(N(C)c4cc(Cl)ccc4O)nc4ccccc34)CC2)cc1,nt,-2%,nt,nt,nt,nt
Cc1ccc2nc(-c3cccnc3)oc2c1,1%,1.4µM*!,-12%,1%,-15%,5%
Cc1ccccc1CCNC(=O)c1ccc2c(c1)c(C)c(C)n2C,0%,-21%,-3%,nt,nt,nt
Cc1cc2cc(C#N)c(N3CCN(S(C)(=O)=O)CC3)nc2cc1C,2%,20µM*,-10%,11%,2%,-9%
CCOC(=O)c1cc2c(=O)n3ccccc3nc2n(CCCOC)c1=NC(C)=O,-4%,35µM*,473%,?,-11%,-15%
CC(C)NC(=O)CCSc1nc(-c2ccc3c(c2)OCO3)cc(C(F)(F)F)n1,-3%,4%,-10%,nt,nt,nt
O=C(C[n+]1cc(-c2ccc(Cl)cc2)n2c1CCCCC2)c1ccccc1,-2%,1%,-11%,2%,-20%,5%
COc1ccc(-c2cc(C(=O)NCCN3CCOCC3)c3ccccc3n2)cc1OC,-4%,-4%,-6%,-9%,9%,nt
CCC1C(=O)NCCN1Cc1ccc2c(c1)CN(Cc1ccc(OC)c(OC)c1)CCO2 (stereo not drawn),-4%,nt,nt,nt,nt,nt
COc1cc2nc(N3CCCCC3)nc(NC3CCN(Cc4ccccc4)CC3)c2cc1OC,nt,4%,nt,nt,nt,nt
CCCCCOc1ccc(C2C(C(C)=O)=C(C)Nc3ncnn32)cc1OC (stereo not drawn),-2%,11µM*,-7%,2%,-18%,2%
CCOC(=O)C1=C(C)NC2=C(C(=O)CC(C)(C)C2)C1c1cccc(C)n1 (stereo not drawn),-6%,32µM*,-5%,9%,-5%,2%
COc1ccc(CN2CCCC(n3cc(C(=O)NC4CCCC4)nn3)C2)c(O)c1 (stereo not drawn),-1%,nt,nt,nt,nt,nt
CCC(C)NC(=O)CSC1=Nc2ccccc2C2=NC(CC(=O)NCc3ccccc3)C(=O)N12 (stereo not drawn),-5%,28µM*,-12%,17%,12%,-2%
Cc1c(C(=O)NCC2(N3CCOCC3)CCCC2)cnn1-c1nccc(-c2ccccc2F)n1,-4%,nt,nt,nt,nt,nt
C/C=C1\COC(C(=O)NCCN2CCOCC2)(C(F)(F)F)C=C1C=C(C)C (stereo not drawn),-4%,nt,-9%,14µM*,nt,-7%
CCC(=O)Nc1c(C#N)c2nc3ccccc3nc2n1-c1ccccc1C,1%,3.5µM*,154%,7%,6%,1%
CC1(C)CC(C(=O)N2CCOc3ccc(CN4CCC(Oc5cccnc5)CC4)cc3C2)CCO1 (stereo not drawn),-5%,nt,nt,nt,nt,nt
O=C(CCCCCN1C(=O)c2ccccc2C1=O)NCc1ccco1,10%,18µM*,7%,2%,-10%,-17%
CC(C)CCN1C(=O)c2ccc(C(=O)NCc3ccccn3)cc2C1=O,-3%,32µM*,nt,0%,11%,nt
CCCCC(=O)Nc1cc(N(C)C)nc2ccccc12,-2%,8.9µM*,-1%,10%,-14%,-1%
COc1ccc2c(CC(=O)Nc3c(C)n(C)n(-c4ccccc4)c3=O)coc2c1,-1%,-2%,-19%,0%,1%,11%
Cc1cccc(OCC(=O)OCc2cc(=O)n3nc(C4CCCCC4)sc3n2)c1,0%,-5%,16µM*,nt,nt,nt
Cc1ccc(S(=O)(=O)c2cn(Cc3ccccc3)c3cc(N4CCCCC4)c(F)cc3c2=O)cc1,-3%,?,-16%,nt,nt,nt
Cc1ccc2cc3cc(C(=O)NCc4ccco4)oc3nc2c1,0%,14µM*,-13%,2%,-19%,-3%
SMILES,GRP78 ERSR act,ClpP mod,Apoferritin bind,N370S GC,a7 integrin act,CBFb RUNX1 block
CN1CCC(OC(=O)COc2ccc(Br)cc2)CC1,3%,nt,-8%,-17%,13%,-6%
CC1CN(CC(=O)NCC2(N3CCOCC3)CCCC2)Cc2cc(Cl)ccc2O1 (stereo not drawn),-3%,nt,nt,nt,nt,nt
Nc1c2c(nc3ccccc13)N(c1ccccc1)CC2,1%,16µM*,4%,11%,-10%,0%
CN(CC(=O)NCCCN1CCOCC1)S(=O)(=O)c1ccc(Cl)cc1,-4%,20µM*,nt,nt,8%,nt
COc1cccc(CNC(=O)c2c(OC)cc(=O)n3c2CCN(C(=O)c2ccc(Cl)cc2)CC3)c1,-6%,nt,nt,nt,nt,nt
Cn1cc(S(=O)(=O)c2ccccc2)c(=O)c2cc(F)c(N3CCOCC3)cc21,0%,28µM*,-12%,26%,?,nt
CC(NC(=O)CCSc1nc(-c2ccc3c(c2)OCO3)cc(C(F)(F)F)n1)c1ccccc1 (stereo not drawn),-8%,32µM*,-9%,-13%,18%,10%
CC(C)C(C(=O)O)N1C(=O)/C(=C/c2ccc(Br)cc2)SC1=S (stereo not drawn),?,nt,?,-7%,nt,-7%
CC(=O)c1ccccc1-c1ccc2c(c1)CC(CNC(=O)c1ccnc(Cl)c1)O2 (stereo not drawn),-3%,nt,nt,nt,nt,nt
Cc1cc(/C=C/c2ccnc3ccccc23)ccc1N,1%,-3%,nt,nt,nt,nt
COc1cc2c(cc1NC(=O)Cc1ccc(C)cc1)oc1ccccc12,1%,4%,9%,7%,1.1µM*,10%
COC(=O)c1ccccc1NC(=O)N1CCCC1,-4%,16µM*,-4%,8%,-11%[7.66 µM],6%
CC(C)c1ccc(OC(=O)c2cc(-c3ccccc3)on2)cc1,1%,2%,14µM*,nt,nt,nt
CCOc1ccc(N2CC(C(=O)N3CCCCC3)CC2=O)cc1 (stereo not drawn),0%,nt,31%,-2%,10%,nt
Oc1cc(-c2nc3ccccc3s2)cc2c1OCCN(Cc1cccn1-c1ccccn1)C2,-11%,nt,nt,nt,nt,nt
CCOC(=O)c1cnc2ccc(OCC)cc2c1NCc1ccccc1OC,-6%,22µM*,-5%,6%,-55%,-4%
CCOc1cc2[nH]c(=O)n(CCCCC(=O)N3CCN(c4cccc(Cl)c4)CC3)c(=O)c2cc1OCC,2%,-6%,-1%,nt,nt,nt
c1ccc(OCCn2c(COc3ccccc3)nc3ccccc32)cc1,0%,-6%,10%,nt,nt,nt
CC(=O)[C@@]1(O)CC[C@H]2[C@@H]3C=C(Cl)C4=CC(=O)CC[C@]4(C)[C@H]3CC[C@@]21C,-4%,nt,nt,nt,nt,nt
